Results taken from PubChem BioAssay AID651706 (NMMLSC, 2012).
About 55 (2%) of roughly 2,300 compounds were called active.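 The calls were made as follows: active = share of green or green-and-red cells above 9 and 9% in run 1 or 4 and 3% in run 2; inactive = the rest, inconclusive results apart.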 Only a sample is shown.

Assay: differentiation of ER-HoxA9 arrested myeloid cells – cell-based, GFP/Mac1 flow cytometry, cherry pick 01, confirmation (AID 651706);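 as to differentiation response: plate controls were double positive share in DMSO wells for no effect and share in positive control wells for full effect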;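 as to double positive cells: share of live cells carrying both lysozyme GFP and MAC1 staining after four days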
Settings: ER-HoxA9 myeloid progenitors, stronger effect = higher value; differentiation response: GFP/Mac1 double-positive flow; double positive cells: measured here: percent double positive cells
For `CC(C)CNC(=O)COC(=O)/C=C/c1ccccc1[N+](=O)[O-]`, the differentiation response was 1.45% (inactive) and the double positive cells was 1.2%.
In the case of `CC(=O)N1c2ccc(S(=O)(=O)N3CCCC(C(=O)Nc4cccc(F)c4)C3)cc2CC1C` (stereo unspecified), the differentiation response was 1.45% (inactive) and the double positive cells was 0.95%.
In the case of `CNc1nc(=O)n(C2CCCO2)cc1C` (stereo unspecified), the differentiation response was 2.7% (inactive) and the double positive cells was 1.3%.
In the case of `Cc1ccc2c(c1)C1C[N+](C)(CC(=O)c3ccccc3)CCC1N2C(=O)c1ccccc1Cl` (stereo unspecified), the differentiation response was 4.1% (inactive) and the double positive cells was 2.05%.
In the case of `COc1ccc(C(=O)N(Cc2ccccc2)c2ccc(C)cc2)cc1S(=O)(=O)N1CCOCC1`, the differentiation response was 1.9% (inactive) and the double positive cells was 0.95%.
In the case of `COc1ccccc1NC(=O)c1cc(Cl)nnc1Cl`, the differentiation response was 0% (inactive) and the double positive cells was 0%.
In the case of `N#C/C(=C/c1ccc(N2CCCCC2)o1)C(=O)NCCc1c[nH]c2ccccc12`, the differentiation response was 78.8% (inactive) and the double positive cells was 5.25%.
With `O=C(Nc1ccccc1N1CCN(c2ccccc2)CC1)c1cccc(F)c1` the differentiation response was 0.9% (inactive) and the double positive cells was 0.65%.
For `O[C@H]1CN(Cc2cccs2)[C@@H](c2ccc(Cl)cc2)C[C@@H]1n1cc(C2CC2)nn1`, the differentiation response was 1.4% (inactive) and the double positive cells was 1.1%.
In the case of `CCc1noc(C)c1C(=O)Nc1nc(-c2ccccc2)cs1`, the differentiation response was 1.4% (inactive) and the double positive cells was 1%.
For `CC(C)C(=O)N1CCN(c2nc(-c3ccccc3)c3c(c2C#N)CC(C)(C)OC3)CC1`, the differentiation response was 1.8% (inactive) and the double positive cells was 1.6%.
For `COc1ccc(-c2nnc(SCC(=O)c3cccs3)o2)c(OC)c1`, the differentiation response was 4.75% (inactive) and the double positive cells was 1.2%.
With `O=C(NCCN=C1NS(=O)(=O)c2ccccc21)c1ccc(S(=O)(=O)N2CCOCC2)cc1` the differentiation response was 1.35% (inactive) and the double positive cells was 1.3%.
For `Cc1c(C(=O)OCC(=O)N(CCC#N)c2ccccc2)oc2c1ccc1ccccc12`, the differentiation response was 0% (inactive) and the double positive cells was 0%.
With `O=C(NC(=O)c1ccccc1)Nc1ccccc1O` the differentiation response was 5.8% (inactive) and the double positive cells was 0.95%.
For `CNC[C@H]1Oc2c(NC(=O)C3CCCCC3)cccc2C(=O)N([C@H](C)CO)C[C@@H]1C`, the differentiation response was 4.4% (inactive) and the double positive cells was 3.95%.
With `O=C(Nc1cccc2ncccc12)c1ccc(-c2ccc(Cl)cc2Cl)o1` the differentiation response was 4.55% (inactive) and the double positive cells was 2.9%.
In the case of `CCOC(=O)C(C(=O)OCC)C(C#N)c1ccccc1` (stereo unspecified), the differentiation response was 1% (inactive) and the double positive cells was 0.7%.
With `CN(C(=O)c1cccc([N+](=O)[O-])c1)c1ccccc1C(=O)NCc1ccccc1` the differentiation response was 1.65% (inactive) and the double positive cells was 1.35%.
For `COc1cc(/C=C2/SC(=S)N(Cc3ccccc3)C2=O)cc(OC)c1O`, the differentiation response was 2.8% (inactive) and the double positive cells was 0.4%.
In the case of `COc1ccc2nc(N3CCN(C(=O)c4ccc([N+](=O)[O-])o4)CC3)sc2c1`, the differentiation response was 3.05% (inactive) and the double positive cells was 0%.
For `Cn1c2ccccc2c2cc(/C=C(\NC(=O)c3ccccc3)C(=O)NCC(=O)O)ccc21`, the differentiation response was 3.05% (inactive) and the double positive cells was 2.15%.
For `Cc1cccc(-n2c(SCC(=O)Nc3cccc(S(=O)(=O)NC4=NCCCCC4)c3)nc3ccccc3c2=O)c1C`, the differentiation response was 17.3% (inactive) and the double positive cells was 0.7%.
For `CCN(CC)c1ccc(/C=N/NC(=O)CNC(=O)c2cccs2)cc1`, the differentiation response was 1.55% (inactive) and the double positive cells was 1.15%.
With `CN(C(=O)CSc1nnc(C2CC2)n1C)C1CCCc2ccccc21` (stereo unspecified) the differentiation response was 2.6% (inactive) and the double positive cells was 2.05%.
For `CC(C)c1nc2ccc(C(=O)O)cc2[nH]1`, the differentiation response was 1.95% (inactive) and the double positive cells was 1.8%.
With `CCN(CC)CC(=O)c1c[nH]c2ccc(OC)cc12` the differentiation response was 1.4% (inactive) and the double positive cells was 0.9%.
In the case of `Cc1cccc(C)c1NC(=O)CCS(=O)(=O)c1cccc2nsnc12`, the differentiation response was 2% (inactive) and the double positive cells was 1.5%.
